# Assay outcomes as filed in PubChem.
# hiPSC survival: enhancers of single-cell hiPSC survival, primary screen, ATPlite luminescence. 360,000 tested, 0.044% active. survival enhancement, % at 20 µM. 100% = ROCK inhibitor wells, 0% = DMSO; in the data active = survival enhancement above about 18%;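 also: cells exposed to compounds for 16 hours before the ATP read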
# beta cell repl: inducers of MIN6 beta-cell proliferation, primary screen, ATP luminescence, uHTS; MIN6 cells proliferation, ATPlite luminescence, 48 h; cells starved in 0.2% serum; 100% = growth in 10% serum; proliferation, % at 10 µM; 330,000 tested, 0.29% active;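 active = compounds whose signal lies at least 3.5 SD above the mean of all wells on their plate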;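 also: 0% = DMSO-treated cells in low-serum medium and 100% = 10% serum control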
# Myeloid diff 2: induction of myeloid progenitor differentiation, primary screen, cell-based, flow cytometry, MLPCN library; ER-HoxA9 myeloid progenitors, lysozyme-GFP differentiation; calls only at 10 µM; 360,000 tested, 1% active;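 active = normalized GFP-positive differentiation at or above the plate's own cutoff, the solvent-only control mean plus 3 SD; inconclusive = no clear call, values can overlap the other calls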;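 also: cells exposed to compound for four days before flow analysis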
# H9c2 protect: cardioprotection against H2O2-induced cell death, primary screen, uHTS, H9c2 cells, ATPLite luminescence; H9c2 cardiomyocytes, H2O2 injury protection, 2 h; protection from H2O2 cell death, % at 20 µM; 360,000 tested, 0.63% active; AID 588492, 2011;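 active = compounds giving at least 50% protection of heart cells from peroxide-induced death in the single-dose screen, raw or plate-pattern-corrected value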;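 also: 0% = DMSO wells with peroxide and 100% = DMSO wells without peroxide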
# ABCB6 inh MLPCN: ABCB6 transporter inhibitors, primary screen, K562-ABCB6 cells, flow cytometry, MLPCN library | AID 602162, 2011 | 360,000 tested, 0.19% active | ATP-binding cassette sub-family B member 6 (Homo sapiens), Q9NP58 | K562-ABCB6 porphyrin accumulation, 1 h; active compounds read low | fluorescence ratio to DMSO, % at 10 µM;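 active = fluorescence ratio to DMSO below 75%, the collection mean minus 3 SD; inconclusive = too few cells collected in the well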;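 also: signal is porphyrin accumulated inside mitochondria; 100% equals median channel fluorescence of DMSO control wells; lower ratio means ABCB6 inhibition with less porphyrin fluorescence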
# Target sequence (Q9NP58 whole entry, looked up): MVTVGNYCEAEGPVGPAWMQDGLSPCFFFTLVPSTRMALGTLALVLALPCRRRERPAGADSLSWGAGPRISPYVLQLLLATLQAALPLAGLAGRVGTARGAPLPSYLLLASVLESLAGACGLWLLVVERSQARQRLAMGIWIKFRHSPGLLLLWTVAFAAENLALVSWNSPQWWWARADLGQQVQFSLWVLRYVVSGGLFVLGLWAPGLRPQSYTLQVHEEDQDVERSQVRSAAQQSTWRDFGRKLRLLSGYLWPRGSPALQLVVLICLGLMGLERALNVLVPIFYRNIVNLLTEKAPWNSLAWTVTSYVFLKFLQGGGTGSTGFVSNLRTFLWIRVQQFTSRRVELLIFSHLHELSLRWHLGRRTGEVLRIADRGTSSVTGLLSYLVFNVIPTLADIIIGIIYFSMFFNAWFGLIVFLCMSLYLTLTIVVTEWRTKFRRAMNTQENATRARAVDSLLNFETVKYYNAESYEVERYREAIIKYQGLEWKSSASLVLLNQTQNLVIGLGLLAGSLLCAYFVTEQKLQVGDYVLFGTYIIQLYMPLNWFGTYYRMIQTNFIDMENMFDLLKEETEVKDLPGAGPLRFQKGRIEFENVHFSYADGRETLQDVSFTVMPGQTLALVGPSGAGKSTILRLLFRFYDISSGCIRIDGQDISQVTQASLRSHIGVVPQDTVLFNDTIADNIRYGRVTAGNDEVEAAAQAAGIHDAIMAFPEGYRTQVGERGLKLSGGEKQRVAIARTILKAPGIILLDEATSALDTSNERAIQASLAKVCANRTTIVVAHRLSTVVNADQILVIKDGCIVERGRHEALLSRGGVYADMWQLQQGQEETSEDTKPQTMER
# * marks the source's active call; other numbers are inactive results; i = inactive; ? = inconclusive; . = no result shown; + = active, no number. A selection: hits, their analogues and other compounds. The true share with any hit is near 2.2%.
SMILES,hiPSC survival,beta cell repl,Myeloid diff 2,H9c2 protect,ABCB6 inh MLPCN
CCn1nc([N+](=O)[O-])c(C(C#N)c2nc3cc(C(F)(F)F)ccc3s2)c(Cl)c1=O (centres undefined),2,-6,+,-21,170
Cc1cccc(Nc2nc(-c3ccc4c(c3)OCCO4)cs2)c1,-1,-3,i,-14,.
Cc1cc(OCCCC(=O)NCCc2ccccn2)ccc1Cl,0,0,i,-2,93
COc1cc(C2C(C#N)=C(C)NC3=C2C(=O)c2ccccc23)cc(OC)c1OC (centres undefined),-5,-2,+,128*,97
COc1ccc(NC(=O)CCCc2nc3ccccc3c(=O)[nH]2)cc1Cl,2,-3,i,57*,100
CCn1cc(CNC(=O)/C=C/c2ccc([N+](=O)[O-])cc2)cn1,1,-1,i,-3,97
CCOCCCNC(=O)CCC(=O)NNc1nc2ccccc2c2nc(-c3ccccc3)nn12,-3,-2,i,54*,96
CCn1c(CSc2nc3ccccc3s2)nnc1SCC(=O)c1ccc(O)c(O)c1,-1,-3,i,62*,93
CCCCn1c(-c2nonc2NC(=O)c2ccccc2Cl)nc2ccccc21,0,.,+,-12,94
COc1ccc(OC)c(N(CCN2C(=O)c3ccccc3C2=O)C(=O)CCl)c1,-3,.,i,2,109
CC1=CC(C)(C)n2c(O)c(N=NC(N)=S)c3c(C)c(C)cc1c32,0,-5,i,-5,91
COc1ccc(CC(=O)NC2CCN(CC(=O)Nc3ccc4c(c3)OCCO4)CC2)cc1OC,-2,2,i,1,94
CC[C@]12c3[nH]c4cc(-c5ccco5)ccc4c3CCN1C(=O)[C@@H](CC(=O)NCCCn1ccnc1)C[C@@H]2C(=O)N1CCN(C(=O)c2ccco2)CC1,4,.,i,5,95
CCOC(=O)CN(Cc1sccc1C)C(=O)Nc1ccc(OC)cc1OC,-2,0,i,2,102
COc1ccc(Cl)cc1NC(=O)CSc1nc(NS(=O)(=O)c2ccc(C)cc2)cc(=O)[nH]1,0,-2,+,4,91
CCN(CC)S(=O)(=O)c1ccc(N2CCOCC2)c(NC(=O)c2cc(-c3ccccn3)nc3ccccc23)c1,1,.,i,52*,99
COc1ccc(-c2ccc3c(c2)S(=O)(=O)c2cccc(C(=O)N4CCN(C5CCCCC5)CC4)c2C3=O)cc1OC,2,-5,+,35,295
CC1(C(=O)Nc2ccc3[nH]ncc3c2)CCN1C(=O)C/C=C/c1ccccc1 (centres undefined),5,.,+,13,109
N#C/C(=C\C1=C(N2CCOCC2)C(=C\c2ccc(Cl)cc2)/CC1)C(=O)Nc1ccccc1F,6,.,+,-4,i
CCOC(=O)c1ccc(NC(=O)CCS(=O)(=O)Cc2ccccc2)cc1,1,-1,i,-6,106
Cc1nc(S(=O)(=O)Cc2ccccc2Cl)nc2c1CCC2,8,-2,i,3,99
CC(C(=O)OCC(=O)N1CCCCC1)N1C(=O)c2ccccc2C1=O (centres undefined),0,-3,i,-6,101
CCCCOC(=O)c1[nH]c2c(c1C)C(=O)CC(c1cc(OC)c(OC)c(OC)c1)C2 (centres undefined),-3,-7,+,-42,98
CCCNS(=O)(=O)c1ccc(OCC(=O)NCCCOC)cc1,-3,-2,i,-2,98
CCc1sc(NC(=O)COC)nc1-c1ccccc1,0,-2,i,0,88
SMILES,hiPSC survival,beta cell repl,Myeloid diff 2,H9c2 protect,ABCB6 inh MLPCN
O=c1c2ccccc2nc(-c2ccc(Cl)c(Cl)c2)n1O,3,-3,i,63*,86
O=C(O)CNC(=O)c1ccc(Oc2c(F)c(F)c(Oc3ccc(C(=O)NCC(=O)O)cc3)c(F)c2F)cc1,-1,3,+,-4,100
c1ccc(-c2nnc(N3CCN(c4ccccc4)CC3)nc2-c2ccccc2)cc1,0,-2,i,-3,95
c1ccc2c3c([nH]c2c1)C1(CCCCC1)NCC3,-1,2,i,4,103
O=C1C(=Cc2cccc(O)c2O)SC(=S)N1CCCN1CCOCC1,-4,.,+,34,101
c1ccc2c(c1)NCC1CCCN21 (centres undefined),0,-5,+,-15,124
COc1cc(-c2ccc3c(=O)c4ccccc4n(C)c3c2)cc(OC)c1OC,-1,-1,?,88*,91
COc1nnc(-c2ccc(C)c(S(=O)(=O)NC(C)(C)CO)c2)c2ccccc12,0,-3,i,4,99
COc1ccc(CNn2c(-c3cccs3)nc3ccccc3c2=O)cc1OC,0,0,i,67*,87
CCCCOc1ccc(/C(O)=C(\C#N)c2nc3ccccc3[nH]2)cc1,-1,-5,i,3,94
CCCCN(C(=O)C1CCN(C(=O)c2ccccc2C)CC1)c1c(N)n(CCC)c(=O)[nH]c1=O,0,2,i,0,99
CCN(c1ccc(C(=O)CSc2nnc(C3CC3)n2C2CC2)cc1)S(C)(=O)=O,0,-4,i,-4,97
CCCCN1C[C@H](Cc2ccccc2)[C@@H](CC(=O)Nc2ccc(OC)cc2)C1=O,0,.,i,14,100
CC(=O)N1CCCc2ccc(NS(=O)(=O)c3ccc(C)c(C)c3)cc21,0,-4,+,-12,93
COc1cccc(/C=N/NC(=O)CNC(=O)c2ccncc2)c1O,0,-1,i,60*,103
O=[N+]([O-])c1c(NCc2ccccc2)cc(N2CCc3ccccc3C2)c2nonc12,1,0,i,-6,98
Cc1ccc(S(=O)(=O)N2CCN(C(=O)c3ccccc3)CC2)cc1,-2,0,+,-4,93
C/C(Cl)=C\Cn1c(NCCc2ccccc2)nc2c1c(=O)n(C)c(=O)n2C,-1,-4,+,-14,92
O=C(O)c1cccc(-n2cccc2/C=C2/NC(=O)N(Cc3ccccc3F)C2=O)c1,2,-4,i,7,104
O=C(OCc1ccccc1)N1CCC2CC1c1ccc(Cl)cc12 (centres undefined),-1,.,+,-21,99
CC1CCCN(Cc2nc3c(c(=O)n(C)c(=O)n3C)n2CCc2ccccc2)C1 (centres undefined),-2,1,i,-2,99
Cc1c(-c2ccco2)[n+](=O)c2c(n1[O-])CCC2,0,0,i,10,98
N#CC(c1nc2ccccc2nc1N1CCCC1)S(=O)(=O)c1cccs1 (centres undefined),0,-2,i,59*,180
Cc1cccc(C)c1OCc1nnc(SCC(=O)Nc2cccc(C(=O)N3CCOCC3)c2)n1C,3,-2,i,0,87
O=C(COc1ccccc1)Nc1nc(-c2cccnc2)cs1,0,-3,i,16,101
COc1cc(OC)cc(-c2cc3nc(C)c(CCC(=O)Nc4nc(C)cs4)c(C)n3n2)c1,0,3,?,64*,90
Cc1cc(C)c(C#N)c(SCC(=O)Nc2cccc(S(=O)(=O)N3CCCC3)c2)n1,0,-3,i,0,105
O=C(c1ccc(F)cc1)N1CCN(C(=O)c2cccnc2)CC1,3,-3,i,-2,100
